Measurements taken from PubChem BioAssay AID2685 (National Center for Advancing Translational Sciences (NCATS), 2010).
Screen size: about 320,000 compounds; about 2,100 (0.66%) were called active. Another 53% or so got no clear call; they are omitted. This is one part of a sample in which actives are shown more often than they occur. Calls follow the shape of the dose curve; as a rule, active = well fitted inhibition curve with a large enough effect in the signal ratio, with a control signal flat (not every such curve was filed as active); inconclusive = small, poorly fitted or top-dose-only effect, or effect the other way, or a change in a side signal; inactive = flat fitted curve, though single readings scatter; the % refers to the signal ratio. Where a SMILES comes first, the peptide text is derived from it. [ ]: non-standard residue; d: D form. The star is where a group is joined. ξ: configuration not given here. ξF = NC(Cc1ccccc1)C(=O)O; Cbz = O=C(OCc1ccccc1)*

Test: qHTS Assay for Lipid Storage Modulators in Drosophila S3 Cells;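 as to cell number change: cells counted by Cell Tracker Red CMTPX staining in the red channel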; as to lipid storage change, negative = inhibition: % is scaled to controls: 0 for no effect and ±100 for the full control effect
Conditions: BODIPY lipid droplet fluorescence, 18-24 h, cells fed with added oleic acid; cell number change: measured here: cell count max response; series mostly up to 46.1 µM; lipid storage change, negative = inhibition: at the top concentration
Procedure, shortened: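 Laser-scanning cytometry quantifies lipid droplet accumulation (500–530 nm total intensity; droplet/cell object ratio) in oleic acid-fed (400 uM added) Drosophila S3 cells treated with a concentration series. 20 uM Triacsin C defined 100% inhibition.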
Potency is read from the fitted curve at half-maximal effect.

SMILES	lipid storage change, negative = inhibition	cell number change	outcome	Potency
O=C(CCN1C(=O)/C(=C/c2ccc(F)cc2)SC1=S)N[C@@H](CO)Cc1ccccc1		-1.15%		29.1 µM (active)
Cc1c(CCOC(=O)C23CC4(C)CC(C)(CC(C)(C4)C2)C3)sc[n+]1CC(=O)c1ccccc1		-53.8%		18.4 µM (active)
CC(C)n1c(N)c(C#N)c2ccc([N+](=O)[O-])cc2c1=O	-3.14% (inactive)	17.3%		
COc1ccc2oc(C(=O)OC(C)C(=O)N3CCC(C)CC3)c(C)c2c1 (stereo not drawn)	-4.24% (inactive)	-13.1%		
O=C1CN(S(=O)(=O)c2ccccc2)CCN1S(=O)(=O)c1ccccc1	-1.23% (inactive)	-1.6%		
C=CCN1C(=O)C(C(C)CC)NC1=S (stereo not drawn)		-18.2%		7.31 µM (active)
COc1cccc(NC(=O)C(Cc2ccccc2)n2cccc2)c1 (stereo not drawn)	15% (inactive)	23.9%		
O=C1C(Cc2ccc(O)cc2)NC(=S)N1C1CCCCC1 (stereo not drawn)	-15.9% (inactive)	9.32%		
O=[N+]([O-])c1ccccc1/C=N\N1CCN(c2ccccc2)CC1	-22% (inactive)	0.964%		
O=C(CSc1nnnn1C1CCCCC1)Nc1ccc(F)cc1	0.247% (inactive)	-9.49%		
CCN(CC)C(=O)c1[nH]cnc1C(=O)N[C@@H](CC(C)C)C(=O)OCc1ccccc1		-10.8%	inactive	
Cc1ccc2c(c1)C(=O)C(=O)N2CCCOc1ccccc1C	0.449% (inactive)	-3.05%		
CCOC(=O)CNC(=O)C(Cc1ccccc1)NC(=O)OCc1ccccc1 (stereo not drawn) (Cbz-[ξF]-Gly-OEt)	-13.8% (inactive)			
Cc1ccc(-c2nc(CSc3nc4ccccc4c(=O)n3C)cs2)cc1	-7.82% (inactive)	13.2%		
O=C(NN(CC(O)COc1ccccc1)CC(O)COc1ccccc1)c1ccccc1 (stereo not drawn)	-2.08% (inactive)	-5.14%		
Nc1ccc(C(=O)OCCCc2nc3cc4ccccc4cc3[nH]2)cc1		-15.5%		25.9 µM (active)
COc1ccc2c(c1)CCC(C)N2C(=O)C(=O)c1c[nH]c2ccccc12 (stereo not drawn)	13.6% (inactive)			
O=C(O)CCC(=O)N1N=C(c2ccco2)CC1c1cccs1 (stereo not drawn)	-9.03% (inactive)	-1.36%		
COc1cc(-n2c(=O)c3ccccc3n(CC(=O)c3ccc(Br)cc3)c2=O)cc(OC)c1OC	-0.64% (inactive)	7.89%		
COCCCNC(=O)CC(NS(=O)(=O)c1ccc(C)cc1)c1ccco1 (stereo not drawn)	-3.27% (inactive)	0.789%		
Cc1cccc(NC(=S)NCC(c2cccnc2)N2CCOCC2)c1 (stereo not drawn)	16.3% (inactive)	16.1%		
OCC1(CCc2ccccc2)CCN(Cc2cnc(N3CCCC3)s2)CC1	-4.43% (inactive)	-1.4%		
CCN(CC)S(=O)(=O)c1ccc(F)cc1	-5.13% (inactive)	12.5%		

SMILES	lipid storage change, negative = inhibition	cell number change	outcome	Potency
COc1ccc2oc(C(=O)OC(C)C(=O)Nc3ccc(N4CCOCC4)cc3)c(C)c2c1 (stereo not drawn)		-30.5%		7.31 µM (active)
COc1ccc(N2C(=O)CC(NC3CCCCNC3=O)C2=O)cc1 (stereo not drawn)	-4.85% (inactive)	5.19%		
O=C(COc1ccc(Cl)cc1)N(Cc1ccco1)C1CCS(=O)(=O)C1 (stereo not drawn)	5.44% (inactive)	5.12%		
O=C(NC(=S)NCc1ccco1)c1ccccc1	7.18% (inactive)	2.74%		
O=C(O)CNS(=O)(=O)Cc1ccccc1	5.11% (inactive)	2.83%		
CCCn1c(=O)[nH]c(=O)c2c1nc(-c1ccccc1OC(F)F)n2CCOC	14.4% (inactive)	1.56%		
O=C(Nc1nncs1)c1cccc(S(=O)(=O)N2CCOCC2)c1		-2.32%		23.1 µM (active)
COc1ccc(-c2cc(-c3ccccc3)nc(SCC(=O)Nc3nccs3)c2C#N)cc1	11.7% (inactive)	6.74%		
Cc1cc(NC(=O)CSc2nnc(-c3ccco3)n2C)no1	5.6% (inactive)	17.5%		
COc1ccc(NC(=O)CN2CCN(CC(=O)Nc3ccc(F)cc3)CC2)c(OC)c1		21.1%		18.4 µM (active)
CC(=O)N1N=C(c2ccccc2OC(=O)/C=C/c2ccccc2)CC1c1ccccc1 (stereo not drawn)			inactive	
CCCC(C(=O)NCCC(C)C)N(Cc1ccc(OC)cc1)C(=O)c1snc(C(N)=O)c1N (stereo not drawn)	-29.9% (inactive)	-7.72%		
O=C(COc1ccccc1)Nc1nc(-c2ccc(S(=O)(=O)N3CCOCC3)cc2)cs1	24.2% (inactive)	-17.5%		
CCc1nn(CCCC(=O)N2CCN(c3cccc(C)c3C)CC2)c(=O)c2cc3occc3n12			inactive	
CCOC(=O)CNC(=O)N1CCCC(CNS(=O)(=O)c2cccs2)C1 (stereo not drawn)	6.02% (inactive)	11.3%		
O=C(CNC(c1ccccc1)c1ccccc1)NCc1ccccc1Cl		11.7%	inactive	
CC(C)Oc1ccc(S(=O)(=O)N2CCOCC2)cc1NC(=O)C1CCCCC1	14.6% (inactive)	17%		
CCc1cc(=O)oc2c(C)c(OC(C)C(=O)N3CCC[C@@H]3C(=O)O)ccc12 (stereo partly drawn)	-7.03% (inactive)	15.4%		
Cc1[nH]c2ccccc2c1SCC(=O)N1CCC(C)CC1	-7.23% (inactive)	-5.95%		
COc1ccc(Cn2c(CCC(=O)N3CCN(c4ccccn4)CC3)nc3ncccc3c2=O)cc1	7.18% (inactive)	-8.69%		
CCC(=O)Nc1c2c(nn1-c1ccccc1)CSC2		19%	inactive	
Cc1oc(/N=C/c2cccc([N+](=O)[O-])c2)c(C#N)c1C		-19.3%		16.4 µM (active)
CC(Oc1cc2oc(=O)c3c(c2cc1Cl)CCC3)C(=O)NCCCN1CCCC1=O (stereo not drawn)		-19.6%		1.64 µM (active)

SMILES	lipid storage change, negative = inhibition	cell number change	outcome	Potency
Fc1ccc(-c2cc(C(F)(F)F)nc(NCc3cccs3)n2)cc1	11.1% (inactive)	10.1%		
COc1ccc(OC)c(/C=C/C(=O)N2CCCc3ccccc32)c1	-2.46% (inactive)			
CCC(=O)NC(=S)Nc1ccc(NC(=O)c2ccc([N+](=O)[O-])cc2Cl)cc1		-6.05%	inactive	
CN1CCN(NC(=O)c2ccc(S(=O)(=O)N3CC4(C)CC3CC(C)(C)C4)cc2)CC1 (stereo not drawn)		3.86%	inactive	
COc1ccc(CSc2nncn2C)cc1[N+](=O)[O-]	18.5% (inactive)	-11.4%		
CCOc1ncccc1C(=O)Nc1cccc(S(=O)(=O)N2CCCCC2)c1	25.8% (inactive)	-15%		
C[C@H](NC(=O)c1nc[nH]c1C(=O)N[C@@H](Cc1ccccc1)C(=O)OCc1ccccc1)c1ccccc1	-6.18% (inactive)			
O=C1CC(N2CCN(c3ccc(F)cc3)CC2)C(=O)N1c1ccc(F)cc1 (stereo not drawn)	0.693% (inactive)	-10.9%		
COc1ccc(OC)c(Cc2nnc(CCC(=O)NC3CCCCC3)o2)c1	-8.81% (inactive)	-6.11%		
CC(=O)C1=C(O)C(=O)N(CCO)C1c1ccccc1 (stereo not drawn)	-9.46% (inactive)	1.42%		
COC(=O)C1Cc2c([nH]c3ccccc23)CN1C(C)=O (stereo not drawn)	2.74% (inactive)	2.42%		
COc1ccc(CNC(=O)C2=CC(c3ccc(OC)c(OC)c3)=NS(=O)(=O)N2C)cc1	-14.8% (inactive)	-8.36%		
CCN(Cc1ccccc1)C(=O)CS(=O)(=O)c1ccccc1	-5.16% (inactive)	0.704%		
Cc1ccc(-c2csc(NC(=O)C3=COCCO3)n2)cc1	12.5% (inactive)	-0.453%		
Cc1ccc(-c2cc([C@H]3[C@H]4C=CC[C@@H](C)[C@@H]4C(=O)N3Cc3ccccc3)ccc2F)cc1	8.48% (inactive)	-1.15%		
COc1ccc(Cl)cc1NS(=O)(=O)c1cccc(C(=O)NCC2(N(C)C)CCCCC2)c1		-25.5%		32.6 µM (active)
COc1ccc(N2C(=O)C(CC(=O)Nc3ccccc3)N(CCc3ccc(OC)c(OC)c3)C2=O)cc1 (stereo not drawn)	0.805% (inactive)	0.202%		
COc1ccc(OC)c(C2=NOC(C(=O)NCc3cccs3)C2)c1 (stereo not drawn)	-0.872% (inactive)	19.5%		
NC(=O)c1ccc(NC(=O)C#Cc2ccccc2)cc1			inactive	
Cn1cc(CNC(=O)c2ccc(OC3CCN(Cc4ccccn4)CC3)cc2)cn1			inactive	
COc1ccc2c(c1)cc(C(=O)N[C@@H](Cc1ccccc1)C(=O)O)n2C			inactive	
S=C1NC2=C(CCCC2)C2(CCCCC2)N1	3.68% (inactive)	0.876%		
Cc1ccc(-c2cc(C(F)F)n3ncc(C(=O)N4CCc5ccccc5C4)c3n2)cc1	8.24% (inactive)	3.7%		

SMILES	lipid storage change, negative = inhibition	cell number change	outcome	Potency
CCc1ccc(C(=O)COC(=O)CNC(=O)CNC(=O)Cc2ccccc2)cc1	-8.25% (inactive)	-4.14%		
Cc1ccc(C(=O)C2=C(O)C(=O)N(Cc3cccnc3)C2c2ccc(Cl)cc2)o1 (stereo not drawn)		10.8%	inactive	
CCOc1ccccc1C(=O)NC(CO)C(=O)O (stereo not drawn)		-20.4%		20.6 µM (active)
CCOCCCNc1nc2c(C)cccn2c(=O)c1/C=C1\SC(=S)N(C(C)CC)C1=O (stereo not drawn)		29.9%		0.461 µM (active)
Cc1cc(/C=C2\SC(=S)N(Cc3ccco3)C2=O)c(C)n1-c1cccnc1				23.1 µM (active)
Cc1cc(C)nc(NS(=O)(=O)c2ccc(NC(=O)COc3ccccc3F)cc2)n1	13.6% (inactive)	12.7%		
Cc1nc(C)n(C(C)CC(=O)O)n1 (stereo not drawn)	-5.06% (inactive)	-20%		
COCCNc1nnc(Cc2ccc(Cl)cc2)c(=O)[nH]1	-2.21% (inactive)	-0.278%		
Cc1cc(C)nc(SCC(=O)N/N=C/c2cccc([N+](=O)[O-])c2)n1	5.85% (inactive)	0.279%		
O=C(Nc1ccc(Cl)c([N+](=O)[O-])c1)c1ccc2c(c1)OCCO2		0.135%	inactive	
COC(CNC(=O)c1ccc(N2CCc3ccccc32)c([N+](=O)[O-])c1)OC		-26.9%		20.6 µM (active)
CCOC(=O)C1(Cc2cccc(Cl)c2)CCCN(C(=O)c2cc(CC)on2)C1 (stereo not drawn)		-22.9%		2.31 µM (active)
CCCC[N+](CC#CCO)(CC#Cc1ccccc1)CCCC	11.3% (inactive)	24.4%		
Cc1ccc(S(=O)(=O)CC(=O)Nc2nc(-c3ccccc3)cs2)cc1			inactive	
N#C/C(=C\c1cccnc1)C(=O)Nc1ccccc1	16% (inactive)	-2.7%		
Cc1ccc(S(=O)(=O)NC(=O)Nc2ccc(OC(F)F)cc2)cc1		7.38%	inactive	
CCN(C(=O)c1cc2c(=O)n3cccc(C)c3nc2n1CCCOC)C1CCCCC1		8.25%		23.1 µM (active)
CC1=NN(Cc2cc(C(C)(C)C)c(O)c(C(C)(C)C)c2)C(=O)C1		-27.5%		16.4 µM (active)
Cc1nn(C(C)C(=O)NC2C(=O)N3C(C(=O)O)=C(CSc4nnnn4C)CSC23)cc1Cl (stereo not drawn)	6.33% (inactive)	-1.98%		
Cc1cccc2sc(NC(=O)C3CSC4(C)CCC(=O)N34)nc12 (stereo not drawn)	-1.42% (inactive)	14.2%		
CN(C)C(=O)Nc1cnc2ccccc2c1	8.36% (inactive)	12.4%		
O=C(NC(Cc1c[nH]c2ccccc12)C(=O)O)c1ccc(F)cc1 (stereo not drawn)	-8.21% (inactive)	-8.38%		
COc1ccccc1/C=C/C(=O)c1ccc(Cl)cc1		1.97%		4.61 µM (active)
